# MsrA inhibitor: bovine MsrA inhibition; purified bovine MsrA, absorbance read-out; inhibition, % at 15.5 µM; 360,000 tested, 0.75% active; in the data active = inhibition above about 4.5%
# PKA-R2B activ: activators of human PKA-R2B complex; AID 504700; activation, % at 11.4 µM; PKA-R2B holoenzyme dissociation, Cy5-IP20 fluorescence polarization; R2B truncated from residue 108, S112A mutant; 0% DMSO only, 100% 113 µM cGMP; 340,000 tested, 0.079% active; P22694+P31323;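 active = activation above a cutoff set at the mean over all compounds plus 3 SD, cut at about 18% in these data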;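 note: higher means more holoenzyme dissociation and a rise in polarization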
# Target sequence (P31323 whole entry, looked up, other chains not shown, the tested form may be a part): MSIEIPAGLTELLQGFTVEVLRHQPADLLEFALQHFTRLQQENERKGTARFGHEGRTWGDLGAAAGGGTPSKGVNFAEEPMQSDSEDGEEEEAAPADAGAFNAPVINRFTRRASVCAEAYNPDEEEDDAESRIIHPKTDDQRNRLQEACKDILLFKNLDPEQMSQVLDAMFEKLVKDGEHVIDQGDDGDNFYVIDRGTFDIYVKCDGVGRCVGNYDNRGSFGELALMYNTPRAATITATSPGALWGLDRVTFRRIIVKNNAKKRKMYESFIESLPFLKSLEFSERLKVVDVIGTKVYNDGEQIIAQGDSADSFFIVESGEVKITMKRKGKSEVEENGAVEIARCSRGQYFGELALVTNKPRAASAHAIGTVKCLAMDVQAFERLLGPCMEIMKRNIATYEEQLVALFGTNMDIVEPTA
# PKA-R1A activ: activators of PKA-R1A complex; 340,000 tested, 0.083% active; activation, % at 11.4 µM; PKA-R1A dissociation, Cy5-IP20 fluorescence polarization; scaled: DMSO 0%, 113 µM cGMP 100%; P00514+P68181;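 active = percent activation above the mean of all tested compounds plus 3 SD, cut at about 19% in these data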;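 note: higher means more PKAc released from R1A so a rise in polarization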
# MsrA act: activates bovine MsrA enzyme | purified bovine MsrA, absorbance read-out | activation, % at 10.6 µM | 360,000 tested, 0.3% active; in the data active = activation above about 7.5%
# Hits are given with their value; – = inactive; · = no result shown. This is a sample that favours compounds with a hit; in the whole collection about 1.1% have one here.
SMILES,MsrA inhibitor,PKA-R2B activ,PKA-R1A activ,MsrA act
COc1cccc([C@@H](NC(=O)C(F)(F)F)[C@@H]2CCCC=C2c2ccccc2)c1,–,·,·,·
O=C(c1ccccc1)N(Cc1ccccc1)c1ccccn1,–,–,–,–
CCN(CC)S(=O)(=O)c1ccc(NC(=O)CCC2CCCCC2)cc1,–,–,–,–
C/C(=N\NC(N)=O)c1ccc(-n2ccnc2)cc1,–,–,–,–
COc1cc(C[C@H](C)[C@H](C)Cc2ccc3c(c2)OCO3)ccc1O,·,–,–,16.4
CC(=O)Nc1ccc2c(c1)C(N1CC3CCC(CC3)C1)c1ccccc1-2 (stereo unspecified),–,–,–,–
COC(=O)[C@]12C[C@H](CC(=O)NCc3cccs3)C(=O)N(Cc3ccccc3)C1=C[C@H](C1CCCC1)O[C@@H]2C,–,·,·,·
CCNC(=O)O/N=C(\C)c1sc(-c2ccc(Cl)cc2)nc1C,4.6,–,–,–
Nc1ccccc1O,·,–,–,9.4
CC1OC(CC(=O)O)CC2=C1C(=O)c1c(O)cccc1C2=O (stereo unspecified),9.9,–,–,67
COc1ccc(Nc2ccc3c(c2)=NC2(CCCCC2)[N+]=3[O-])cc1,14.6,–,–,–
CCOC(=O)N1CCN(c2ccc(C(C)=O)cc2F)CC1C (stereo unspecified),4.6,–,–,–
CC(C)C(=O)Nc1ccc(-c2nc3ncccc3o2)cc1,4.6,–,–,–
O=C(CNc1cccc(C(F)(F)F)c1)N/N=C/c1cn(-c2ccccc2)nc1-c1ccccc1,4.6,–,–,–
COc1ccccc1/C=C/C=N/NC(=O)c1ccco1,4.6,–,–,–
CCN(CC)c1cc(C)c(C#N)c2nc3ccccc3n12,–,–,–,–
CC(=O)Nc1ccc(/C=C(\C#N)C(=O)NC2CCCCC2)cc1,4.6,–,–,–
CCOC(=O)c1c(C)nc2c(c1-c1ccccc1)C(=O)c1ccccc1-2,–,–,19.8,–
CC(O)(CS(=O)(=O)Cc1ccccc1)C(=O)Nc1cccc(C(F)(F)F)c1 (stereo unspecified),–,–,–,10
COc1ccc(/C=C/C(=O)N2CCC(C(N)=O)CC2)cc1S(=O)(=O)N1CCOCC1,–,–,–,–
CC(=O)C1=C(C)N(Cc2ccc(F)cc2)C(=S)NC1c1cccc(Cl)c1 (stereo unspecified),–,·,·,·
O=C(c1ccco1)N1N=C(c2cccs2)CC1c1ccccc1O (stereo unspecified),5.9,–,–,–
Cc1ccc(NC(=O)/C(=C\c2ccc3c(c2)OCO3)NC(=O)c2ccco2)cc1,4.5,–,–,–
COC(=O)[C@]12C[C@H](CC(=O)NCc3ccc(OC)c(OC)c3)C(=O)N(Cc3ccccc3)C1=C[C@H](C1CCCC1)O[C@@H]2C,–,·,·,·
C/C(=N\NC(=O)c1ccc(N/N=C(\C)c2ccc(O)cc2)cc1)c1ccc(O)cc1,–,–,–,–
SMILES,MsrA inhibitor,PKA-R2B activ,PKA-R1A activ,MsrA act
CN(C)c1ccc(-c2n(C)c3ccccc3[n+]2C)cc1,4.6,–,–,–
CC(=O)N1CCN(c2ccc(N3CCN(C(C)=O)[C@H](C)C3)c(C)c2)[C@@H](C)C1,–,·,·,·
CCN(CC)c1nc(N)c2c(N)nc3c(c2c1C#N)CC(c1ccccc1)O3 (stereo unspecified),6.3,–,–,–
O=C1C=CC(=O)N1c1ccc(OC(F)F)cc1,46.6,–,–,–
Cc1cccc(CC(=O)NCC(=O)NCc2cc(=O)n(C)c(=O)n2C)c1,–,–,–,–
Cc1cc(C(=O)OCC(=O)NCc2ccco2)c(C)n1-c1ccc(F)cc1,–,–,–,8.5
COC1=CC(=O)c2ccccc2C1=O,·,–,–,14.1
C=CCc1cccc2cc(C(=O)Nc3ccccc3C(=O)O)c(=O)oc12,4.9,·,·,–
Nc1nc(N)nc(-c2cccc(Br)c2)n1,–,–,–,–
CC1(C)C=C(c2ccc(C=O)s2)CC(C)(C)N1,–,–,–,–
COc1cc(/C=C/C(=O)OC(C)C(=O)Nc2c(C)n(C)n(-c3ccccc3)c2=O)ccc1OCC#N (stereo unspecified),4.6,–,–,–
CCOC(=O)C1C(=O)C=C(C)C(C(=O)OCC)C1c1cccc([N+](=O)[O-])c1 (stereo unspecified),4.6,–,–,–
Cc1cc(C)nc(NS(=O)(=O)c2ccc(NC(=O)c3ccc4c(c3)OCCO4)cc2)n1,–,–,–,–
CC1CC(C)CN(C(=O)c2cc3ccccc3o2)C1 (stereo unspecified),–,–,–,–
CN(C)c1ccc(C2N3CC4(C)CN2CC(C)(C3)C4O)cc1 (stereo unspecified),5.5,–,–,–
c1cncc(Oc2ccc(NCCc3c[nH]c4ccccc34)cc2)c1,–,·,·,·
O=C(/C=C(\Nc1cccc(Cl)c1)c1ccccc1)c1ccccc1,–,·,·,·

# Source: PubChem BioAssay (The Scripps Research Institute Molecular Screening Center)
